# Unmarked numbers belong to inactive results.
# System: GRIA2
# Assay: glutamate-evoked VSD slope (GluSlope), % of maximal glutamate response; higher = potentiation (PAM), active = hit call of the paper
# Conditions: 10 µM; glutamate: EC50 (3-4 uM); clone: A2R-stg (HEK293 GluA2flip(R) + stargazin)
# Method: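 lower means inhibition (NAM); Primary voltage-sensitive dye (FLIPR Blue) screen on TetON HEK293 cells expressing GluA2flip(R) with stargazin (A2R-stg). Compound at 10 uM was preincubated for 290 s, then about EC50 glutamate (3-4 uM) was added; fluorescence was read on an FDSS at 1 Hz. GluSlope is expressed as % of the mean maximal-glutamate (1 mM) slope after vehicle subtraction. Hits deviated more than 3 SD from the plate EC50-glutamate wells. One well per compound.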
row,Structure (SMILES),glutamate-evoked VSD slope [%]
1,Cc1ccccc1OCC(=O)Nc1cc(C(=O)N2CCCC2)cn(C)c1=O,58.2
2,Cc1ccc(-n2nc3c(c2-n2cccc2)CN(C(=O)c2cnccn2)C3)cc1C,61.4
